DAGLB inhibitor = blocks human DAGLB lipase activity. HEK293T DAGLB membrane lysate, EnzChek fluorogenic substrate. inhibition, % at 5.17 µM. 0.059% of 340,000 active; in the data active = inhibition above about 34%;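 note: 0% = enzyme with vehicle and 100% = wells lacking enzyme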
HGIII-sPLA2 inh = Inhibits HGIII-sPLA2 liposome hydrolysis, primary screen | Q9NZ20 | QFRET BODIPY PC-A2 liposome hydrolysis, fluorescence | inhibition, % at 12.2 µM | 0.56% of 370,000 active | AID 743126;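 active = inhibition above mean plus 3 SD of compounds lying within the high and low control bounds, cut at about 19% in these data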;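 note: 0% = median of test compound wells and 100% = no enzyme DMSO wells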
PLC-gamma1 inh = blocks human PLC-gamma1 enzyme activity; P19174; inhibition, % at 12.2 µM; purified PLC-gamma1, fluorogenic substrate, fluorescence; 0.84% of 370,000 active
PLCb3 inh = blocks human PLC-beta3 enzyme activity; Q01970; Purified PLC-beta3, fluorogenic substrate, fluorescence; inhibition, % at 12.2 µM; 0.18% of 370,000 active; in the data active = inhibition above about 11%;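 note: 0% = median of compound wells on plate and 100% = full blocker control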
PLCgamma1 ctr = counter-screen for PLC-beta3 inhibitors: inhibitors of human PLC-gamma1; inhibition, % at 12.3 µM; purified PLC-gamma1, fluorogenic substrate, fluorescence; 3.1% of 3,300 active; AID 743258; shares compounds with PLC-gamma1 inh
PLCb3 confirm = human PLC-beta3 inhibition, confirmation. shares compounds with PLC-gamma1 inh. purified PLC-beta3, fluorogenic substrate fluorescence. inhibition, % at 12.3 µM. 1% of 3,300 active; in the data active = inhibition above about 11%
The depositor's hits bear a star. Sampled rows, rich in hits. Any-hit rate of the full collection: about 1.5%. Cut-off read from the data, not from the text of the source, unless noted: active = inhibition above about 9.5%; inactive = the rest.

Screening CCN(CC)S(=O)(=O)c1ccc(N=Nc2c(C)[nH]n(C(N)=S)c2=O)cc1 returned DAGLB inhibitor 20, HGIII-sPLA2 inh -18, PLC-gamma1 inh 10*, PLCb3 inh 8, PLCgamma1 ctr 0 and PLCb3 confirm 2.
`Cn1cc(CNCc2cnc3ccccn23)c(-c2ccc(Oc3ccccc3)cc2)n1` gave DAGLB inhibitor 0, HGIII-sPLA2 inh -8, PLC-gamma1 inh 15*, PLCb3 inh 8, PLCgamma1 ctr 2 and PLCb3 confirm 5.
`O=S(=O)(c1ccc(Br)cc1)N1CCCC1` gave DAGLB inhibitor -1, HGIII-sPLA2 inh 0, PLC-gamma1 inh 4 and PLCb3 inh -3.
`CN(C)CCOC(=O)C12CC3(C)CC(C)(CC(C)(C3)C1)C2` gave DAGLB inhibitor 0, HGIII-sPLA2 inh -4, PLC-gamma1 inh 2 and PLCb3 inh 2.
For CC(c1nnc(SCn2nnc3ccccc3c2=O)n1-c1ccc(Cl)cc1)N(C)C (stereo not drawn) the results were DAGLB inhibitor -1, HGIII-sPLA2 inh 1, PLC-gamma1 inh 3, PLCb3 inh 12*, PLCgamma1 ctr -3 and PLCb3 confirm 2.
`CCOC(=O)c1c(C)n(-c2ccc(C)cc2)c2c(C(C(C)=O)C(=O)O)c(Br)c(O)c(O)c12` (stereo not drawn) gave DAGLB inhibitor 3, HGIII-sPLA2 inh 15, PLC-gamma1 inh -19 and PLCb3 inh -25.
`O=C(CNC(=O)c1ccc(Br)o1)NC1CCCCCC1` gave DAGLB inhibitor 3, HGIII-sPLA2 inh 8, PLC-gamma1 inh 6 and PLCb3 inh 6.
For NC(=O)NCc1ccc(Cl)cc1 the results were DAGLB inhibitor 1, HGIII-sPLA2 inh 14, PLC-gamma1 inh 12*, PLCb3 inh 2, PLCgamma1 ctr -4 and PLCb3 confirm -7.
Screening CCCCN(C(=O)CNC(=O)c1ccco1)C(C(=O)NC1CCCC1)c1ccc(OC)cc1 (stereo not drawn) returned DAGLB inhibitor -3, HGIII-sPLA2 inh -2, PLC-gamma1 inh 12*, PLCb3 inh -1, PLCgamma1 ctr -3 and PLCb3 confirm -2.
COc1ccccc1NC(=O)Nc1c(C)nn(C)c1C was read as DAGLB inhibitor 4, HGIII-sPLA2 inh 3, PLC-gamma1 inh 2 and PLCb3 inh -3.
For CC1CCC(=O)N(CCOc2ccccc2)CC1 (stereo not drawn) the results were DAGLB inhibitor 3, HGIII-sPLA2 inh 6, PLC-gamma1 inh 1 and PLCb3 inh 3.
`O=C(CNS(=O)(=O)c1cccc2ccccc12)N1CCN(c2ncccn2)CC1` gave HGIII-sPLA2 inh -1, PLC-gamma1 inh 2 and PLCb3 inh -2.
`CCOC(=O)C(NC(=O)NCc1ccc(F)cc1)(OCC)C(F)(F)F` (stereo not drawn) gave DAGLB inhibitor -2, HGIII-sPLA2 inh 12, PLC-gamma1 inh 6 and PLCb3 inh -3.
Cc1nn(CCOc2ccccc2)c(=O)n1-c1cccc(F)c1 was read as DAGLB inhibitor -3, HGIII-sPLA2 inh 4, PLC-gamma1 inh 2 and PLCb3 inh 6.
`O=C1/C(=C\c2ccc(O)cc2)SC(=S)N1c1cccnc1` gave DAGLB inhibitor 0, HGIII-sPLA2 inh -13, PLC-gamma1 inh -8 and PLCb3 inh -8.
`CC(C)Cn1c(-c2csc(C(C)C)c2)n[nH]c1=S` gave HGIII-sPLA2 inh 14, PLC-gamma1 inh -2 and PLCb3 inh -1.
Screening CCOC(=O)N1CCN(C(=O)c2ccc(N(Cc3ccc(C)cc3)S(C)(=O)=O)cc2)CC1 returned DAGLB inhibitor 1, HGIII-sPLA2 inh 0, PLC-gamma1 inh 12*, PLCb3 inh 10, PLCgamma1 ctr -6 and PLCb3 confirm -6.
For CS(=O)(=O)N(CCc1ccccc1)CC(=O)N1CCCCCC1 the results were DAGLB inhibitor 0, HGIII-sPLA2 inh 3, PLC-gamma1 inh 2, PLCb3 inh 13*, PLCgamma1 ctr -7 and PLCb3 confirm -3.
For Cc1cccc(NC(=O)Cn2c(=O)n(CCc3c[nH]c4ccccc34)c(=O)c3cccnc32)c1 the results were HGIII-sPLA2 inh -85, PLC-gamma1 inh 11*, PLCb3 inh 5, PLCgamma1 ctr 0 and PLCb3 confirm 1.

Assay outcomes (PubChem BioAssay)
